# Results: PubChem BioAssay (NCI)
# Compounds without any hit were thinned out: in the full panel of roughly 79,000, 15% have a hit. Unmarked numbers belong to inactive results. Activity calls are given as the source filed them. No stated cut-off is given here; in the data, active means growth inhibition above about 70%; inactive means the rest.
# Assays:
# [1] = NCI Yeast Anticancer Drug Screen. Data for the rad50 strain (AID 155);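 further: 0% = growth of vehicle-only cultures of the same strain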; conditions: S. cerevisiae rad50 strain growth inhibition, active compounds read high
# Summary of the method: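 Relative growth inhibition (compound vs vehicle) was measured in yeast with a defined repair-gene alteration.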
# [2] = NCI Yeast Anticancer Drug Screen. Data for the mec2-1 strain (AID 157); conditions: S. cerevisiae mec2-1 strain, active compounds read high
# Summary of the method: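 Readout is yeast growth inhibition, normalised to vehicle-treated controls, in the mec2-1 strain exposed to compound.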
# [3] = NCI Yeast Anticancer Drug Screen. Data for the sgs1 mgt1 strain (AID 161);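 further: 0% = growth of cultures given vehicle only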; conditions: S. cerevisiae sgs1 mgt1 strain, active compounds read high
# Summary of the method: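 Yeast cells carrying a defined DNA-repair defect were exposed to test compounds. Growth inhibition was measured relative to vehicle-treated controls.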
# [4] = NCI Yeast Anticancer Drug Screen. Data for the cln2 rad14 strain (AID 165);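 further: 0% = growth equal to vehicle treated cultures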; conditions: S. cerevisiae cln2 rad14 strain, active compounds read high
# Summary of the method: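 Relative to vehicle controls, growth inhibition of compound-treated cln2 rad14 yeast was recorded.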
# [5] = NCI Yeast Anticancer Drug Screen. Data for the bub3 strain (AID 167); conditions: S. cerevisiae bub3 mutant strain, active compounds read high
# Summary of the method: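 Screening used yeast with an engineered genetic alteration affecting cell cycle control. Compound-exposed cultures were compared with vehicle cultures, and reduced growth was taken as inhibition.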
# [6] = NCI Yeast Anticancer Drug Screen. Data for the mlh1 rad18 strain (AID 175); conditions: S. cerevisiae mlh1 rad18 strain growth inhibition, active compounds read high
# Summary of the method: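 Test agents were incubated with a yeast strain of defined genotype (DNA damage repair defect). Inhibition of growth was derived by comparison with vehicle-exposed cultures.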
# [7] = at 5.0 µM (retest, dose inferred, filed as 0.5)
# [8] = at 50.0 µM (retest, dose inferred, filed as 5.0)
SMILES,"growth inhibition [1, 7]","growth inhibition [1, 8]",growth inhibition ([1]; at 50.0 µM),"growth inhibition [2, 7]","growth inhibition [2, 8]",growth inhibition ([2]; at 50.0 µM),"growth inhibition [3, 7]","growth inhibition [3, 8]",growth inhibition ([3]; at 50.0 µM),"growth inhibition [4, 7]","growth inhibition [4, 8]",growth inhibition ([4]; at 50.0 µM),"growth inhibition [5, 7]","growth inhibition [5, 8]",growth inhibition ([5]; at 50.0 µM),"growth inhibition [6, 7]","growth inhibition [6, 8]",growth inhibition ([6]; at 50.0 µM)
C=CC1(C)CCC2C(=CCC3C(C)(C(=O)O)CCCC23C)C1 (configuration not stated) (tested in a mixture with another compound),-5%,61%,65.1%,0%,87% (active),74.2% (active),-5%,59%,32.4%,-28%,66%,76.8% (active),-17%,66%,64.2%,6%,84% (active),72% (active)
O=C(O)C(Br)C(Br)C(=O)Nc1ccc(Cl)c(Cl)c1 (configuration not stated),91% (active),99% (active),96.3% (active),52%,99% (active),98.1% (active),85% (active),99% (active),96.8% (active),25%,99% (active),84.7% (active),96% (active),100% (active),98.8% (active),48%,99% (active),96% (active)
Cc1cc(Cl)nc2ccc(Cc3ccc4nc(Cl)cc(C)c4c3)cc12,4%,27%,15.1%,15%,5%,2.45%,7%,7%,-19.6%,3%,13%,15.4%,8%,13%,23.4%,0%,12%,37.8%
O=C(NC1=C(Cl)C(=O)c2ccccc2C1=O)C(=O)C(C(=O)c1ccc2ccccc2c1)C1OC(=O)c2ccccc21 (configuration not stated),33%,85% (active),89.8% (active),16%,59%,63.5%,30%,98% (active),88.5% (active),20%,95% (active),88.1% (active),22%,99% (active),85.3% (active),26%,83% (active),88.8% (active)
O=C(c1ccccc1)N(C1CCCCC1)C1CCCCC1,7%,97% (active),98.1% (active),1%,98% (active),98.5% (active),5%,97% (active),99% (active),-2%,95% (active),98.9% (active),-3%,93% (active),98% (active),5%,97% (active),98.3% (active)
CC1CC(C)CC(C(O)(C(=O)O)C2CC(C)CC(C)C2)C1 (configuration not stated),23%,99% (active),99.2% (active),18%,99% (active),97% (active),10%,99% (active),99.5% (active),82% (active),100% (active),78.5% (active),29%,-34%,94% (active),18%,99% (active),99.5% (active)
CC(C)C1=C(O)c2ccccc2C(=O)C1=O,-9%,97% (active),86.8% (active),13%,94% (active),78.7% (active),38%,97% (active),90.5% (active),-21%,86% (active),62.6%,11%,97% (active),84.3% (active),18%,98% (active),90.2% (active)
CCCCCCCCCCCCCCCC(=O)NCC[N+](C)(CC)CC,-32%,0%,57.4%,-6%,-11%,27.4%,-4%,30%,72.2% (active),1%,-15%,17.9%,2%,19%,10.5%,-8%,7%,29.5%
Oc1ccc2cc(Br)ccc2c1O,-28%,97% (active),97.2% (active),-11%,97% (active),98.3% (active),10%,98% (active),97.5% (active),-24%,97% (active),97% (active),-5%,98% (active),98% (active),-7%,97% (active),98.2% (active)
c1ccc(N=Nc2n[nH]c3ccccc23)cc1,-144%,94% (active),98.6% (active),-51%,74% (active),98.8% (active),-66%,85% (active),92.6% (active),-59%,29%,98% (active),-65%,91% (active),97.1% (active),-119%,94% (active),97% (active)
O=C(Cc1ccccc1)OC(C(=O)c1ccccc1)c1ccccc1 (configuration not stated),4%,94% (active),-15.7%,7%,95% (active),10.3%,3%,93% (active),-0.1%,2%,90% (active),-12.3%,20%,92% (active),72.2% (active),4%,92% (active),-3.1%
O=C(CSc1nnc(Cc2ccccc2)o1)Nc1ccc(Cl)cc1[N+](=O)[O-],1%,56%,83% (active),-13%,57%,50.3%,4%,49%,76.5% (active),10%,51%,21.8%,-10%,64%,15.1%,4%,53%,83.8% (active)
Cc1nc(N)sc1N=Nc1cc(Cl)c([N+](=O)[O-])cc1Cl,-4%,26%,38%,-7%,33%,39.5%,4%,77% (active),70.2% (active),4%,2%,35.1%,4%,7%,47.5%,11%,78% (active),78.1% (active)
O=C(/C(=C\I)c1ccccc1)c1ccccc1,6%,6%,88.5% (active),-15%,-15%,92.5% (active),-8%,-8%,86.4% (active),-6%,-6%,89.9% (active),-24%,-24%,90.2% (active),-13%,-13%,86.7% (active)
Nc1ccc(-c2nc3ccccc3s2)cc1I,34%,71% (active),84.3% (active),20%,74% (active),89.1% (active),44%,88% (active),87.3% (active),50%,68%,86.2% (active),53%,95% (active),84.2% (active),27%,77% (active),84% (active)
CC(NC(=O)OCc1ccccc1)C(=O)NNc1ccccc1Cl (configuration not stated),88% (active),96% (active),97.5% (active),9%,99% (active),96.8% (active),49%,99% (active),91.4% (active),29%,68%,98.2% (active),73% (active),42%,97.5% (active),96% (active),99% (active),97.5% (active)
S=c1c2cn[nH]c2nc2scc(-c3ccc(Cl)cc3)n12,1%,98% (active),45.4%,-29%,97% (active),49.7%,-27%,98% (active),65.9%,24%,98% (active),33.9%,-4%,97% (active),49%,11%,97% (active),30.6%
Fc1ccc(NC(=S)SCc2ccc(Cl)c(Cl)c2)c(F)c1,13%,98% (active),98.5% (active),7%,99% (active),97.3% (active),6%,98% (active),99.2% (active),-6%,97% (active),98.8% (active),11%,98% (active),99% (active),9%,95% (active),99% (active)
CCOC(=O)CNC(=O)CNC(=O)CNC(c1ccccc1)(c1ccccc1)c1ccccc1,-8%,56%,66.5%,41%,69%,60.3%,-13%,81% (active),55.1%,-10%,26%,68.8%,-1%,61%,38.4%,15%,83% (active),63.7%
